Source: PubChem BioAssay (Tox21)
Inconclusive results are not listed. Active and inactive are the calls of the source. The call rests on the fitted dose curve; in most records, active means well fitted cell-killing curve with a large enough effect in the repeat runs; inconclusive means weak or mixed curves, or effect the other way; inactive means flat fitted curve, though single readings scatter.

Assay: qHTS RealTime-Glo MT Cell Viability Assay in HepG2 cells - 40 hour (AID 1224870); further: nearly all actives have a fitted effect of over 50% in size
Conditions: RealTime-Glo luminescence; series mostly up to 76.8 µM; activity change, negative = cytotoxic: at the top concentration
Description: National Center for Advancing Translational Sciences [NCATS]
NIH Chemical Genomics Center [NCGC]
U.S. Environmental Protection Agency [EPA]
National Institutes of Environmental Health Sciences [NIEHS]
National Toxicology Program [NTP]
U.S. Food and Drug Administration [FDA]
Measure of cell viability is critical in the cell-base assay. Analysis of cell viability is necessary for the characterization of cell responses to cytotoxic drugs and environmental stress. A RealTime-Glo MT Cell Viability Assay to monitor cell viability in real time of continues cell culture during 40 hours of compound treatment was used to screen Tox21 10K library compounds in HepG2 cells. The RealTime-Glo MT Cell Viability Assay is a nonlytic, homogeneous, bioluminescent method to measure cell viability in real time using a simple, plate-based method. The assay involves adding NanoLuc luciferase and a cell-permeant prosubstrate to cells in culture. Viable cells reduce the proprietary prosubstrate to generate a substrate for NanoLuc luciferase. This substrate diffuses from cells into the surrounding culture medium, where it is rapidly used by the NanoLuc Enzyme to produce a luminescent signal. The signal correlates with the number of viable cells, making the assay well suited for cytotoxicity studies.
Tox21 Assay Protocol Summary:
The mixture of HepG2 cell suspension and reagents were dispensed at 600cells/6 ul/well in 1536-well tissue culture treated black solid bottom plates using a Multidrop dispenser. After the assay plates were incubated at a 37 C/5% CO2 incubator for 5 hours, 23 nL of compounds dissolved in DMSO, positive and negative controls was transferred to the assay plate by a pintool work station. The plates were incubated at 37 C for 40 hours. The luminescence intensity were measured at 0h, 8h, 16h, 24h, 32h and 40h time points using ViewLux plate reader during compound treatment.
On the % scale 0 is the no-effect control and ±100 the full control effect.

Row | SMILES | activity change, negative = cytotoxic
1 | Cc1c(N=C=O)cccc1N=C=O | -1.37% (inactive)
2 | CC(CN=Cc1ccccc1O)N=Cc1ccccc1O (stereo not given) | -0.109% (inactive)
3 | CCCCCCOC(=O)c1ccccc1 | -4.29% (inactive)
4 | CCOc1ccc(NC(C)=O)cc1N | 4.87% (inactive)
5 | Cc1ccc2ccccc2c1[N+](=O)[O-] | 3.26% (inactive)
6 | Cc1ccc2c(Cl)cc(Cl)c(O)c2n1 | -0.224% [at 35.3 µM] (inactive)
7 | N#CCCCC(C#N)CCC#N (stereo not given) | 2.09% (inactive)
8 | CCCCCO | 2.01% (inactive)
9 | O=C(OCCOCCOCCOC(=O)c1ccccc1)c1ccccc1 | 0.323% (inactive)
10 | CCCCCCCCCCCCN1CCOCC1 | -1.79% (inactive)
11 | CC(C)(O)C(=O)O | 2.92% (inactive)
12 | COC(=O)Cc1cccc2ccccc12 | -1.03% (inactive)
13 | O=Cc1ccc(Cl)c([N+](=O)[O-])c1 | -5.6% (inactive)
14 | COc1ccc(C(=O)c2ccc(C)cc2)c(O)c1 | 5.62% (inactive)
15 | CCOc1ccccc1O | 0.107% (inactive)
16 | C/C=C1\[C@H]2C=C(C)C[C@]1(N)c1ccc(=O)[nH]c1C2 | 0.64% [at 35.3 µM] (inactive)
17 | CCCCCC1CCC(=O)O1 (stereo not given) | 0.273% (inactive)
18 | CC1(COc2ccc(CC3SC(=O)NC3=O)cc2)CCCCC1 (stereo not given) | 0.0797% [at 35.3 µM] (inactive)
19 | CC(C)Cc1nccs1 | 5.67% (inactive)
20 | CC(C)=CCC/C(C)=C/C=N/O | -3.77% (inactive)

Row | SMILES | activity change, negative = cytotoxic
21 | O=C1c2ccccc2C(=O)c2c1ccc(O)c2O | -4.33% [at 35.3 µM] (inactive)
22 | CC(C)(C)c1ccc(CCC=O)cc1 | 3.63% (inactive)
23 | CCCCCCCCCCCC(=O)OCC | 4.43% (inactive)
24 | O=C(O)COCC(=O)O | 0.0916% (inactive)
25 | C=CCCC | 1.07% (inactive)
26 | CCC(C)CCCC(C)(C)O (stereo not given) | 2.37% (inactive)
27 | c1ccc(CCNc2nc(-c3ccccc3)cs2)cc1 | -8.22% [at 35.3 µM] (inactive)
28 | Cc1ccc(Cl)c(OCC(O)CNC(C)(C)C)c1 (stereo not given) | 0.289% [at 35.3 µM] (inactive)
29 | CC(C)(Cc1c[nH]c2ccccc12)NCC(O)COc1ccccc1C#N (stereo not given) | -7.63% [at 35.3 µM] (inactive)
30 | O=C(O)c1cc(C(=O)O)c(C(=O)O)cc1C(=O)O | -0.618% (inactive)
31 | CC(C)Oc1ccccc1O | -2.08% (inactive)
32 | C=CC(C)(O)CC/C=C(/C)CCC=C(C)C (stereo not given) | 1.07% (inactive)
33 | C=CC(O)CCCCC (stereo not given) | 1.16% (inactive)
34 | CC(=O)c1cccnc1 | 1.24% (inactive)
35 | CCCCCCCCC(=O)OCC(C)OC(=O)CCCCCCCC (stereo not given) | -10.5% (inactive)
36 | CCOc1ccc2c(c1)C(C)CC(C)(C)N2 (stereo not given) | 6.5% (inactive)
37 | CC(=O)Nc1cccc(N)c1 | 1.87% (inactive)
38 | O=C(C1CCCCC1)N1CC(=O)N2CCCc3ccccc3C2C1 (stereo not given) | -8.32% [at 35.3 µM] (inactive)
39 | CCN(CCCCOC(=O)c1ccc(OC)c(OC)c1)C(C)Cc1ccc(OC)cc1 (stereo not given) | -0.0775% [at 35.3 µM] (inactive)
40 | NCCOCCOCCN | 0.75% (inactive)
